The whole screen tested about 16,000 compounds, of which about 2,600 (16%) were called active. Roughly 20% stayed inconclusive and do not appear here. Calls come from the whole dose curve; as a rule, active = well fitted curve in the direction sought with a large enough effect; inconclusive = small, poorly fitted or top-dose-only effect, or effect the other way; inactive = no such curve, though single readings can be large or run the other way. These entries were drawn from the full list.
target: Cytochrome P450 2D6 (Homo sapiens) (UniProt P10635); test: Cytochrome panel assay with activity outcomes; details: recombinant CYP, pro-luciferin dealkylation, luminescence, p450-cyp2d6; series mostly up to 57.1 µM; activity, negative = inhibition: at the top concentration
% is set by controls: 0 for no effect and ±100 for the full control effect.

Sequence of Cytochrome P450 2D6 (Homo sapiens) (P10635 whole entry, looked up): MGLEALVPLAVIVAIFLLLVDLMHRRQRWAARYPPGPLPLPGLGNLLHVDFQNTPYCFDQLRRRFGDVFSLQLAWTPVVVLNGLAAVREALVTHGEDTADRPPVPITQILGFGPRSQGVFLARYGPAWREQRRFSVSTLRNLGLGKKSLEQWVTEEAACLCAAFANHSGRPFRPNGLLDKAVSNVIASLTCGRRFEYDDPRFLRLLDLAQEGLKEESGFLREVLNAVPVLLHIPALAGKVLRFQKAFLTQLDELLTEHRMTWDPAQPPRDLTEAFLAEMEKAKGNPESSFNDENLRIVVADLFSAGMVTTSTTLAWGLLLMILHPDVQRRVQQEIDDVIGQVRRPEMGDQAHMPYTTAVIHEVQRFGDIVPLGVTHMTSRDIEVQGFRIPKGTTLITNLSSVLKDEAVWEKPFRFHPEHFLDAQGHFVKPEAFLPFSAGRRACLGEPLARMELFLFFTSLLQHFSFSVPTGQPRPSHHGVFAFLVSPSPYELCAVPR

Row | Structure (SMILES) | activity, negative = inhibition | AC50
1 | O=S(=O)(O)c1cc(N=[N+]([O-])c2cc(S(=O)(=O)O)c3ccccc3c2)cc2ccccc12 | -20.1% [at 11.4 µM] (inactive) | 
2 | Cc1cc(C)n2nc(SCC(=O)N/N=C/c3ccccc3F)nc2n1 | 1.33% (inactive) | 
3 | CN1CCN(c2ccnc(-c3ccc(N(C)C)cc3)n2)CC1 | -12.6% (inactive) | 
4 | CN(C)CCCN1c2ccccc2C(C)(C)c2ccccc21 |  | 3.98 µM (active)
5 | CCc1ccc(OCC(=O)OC2CCS(=O)(=O)C2)cc1 (stereo not drawn) | 12.6% (inactive) | 
6 | CCOC(=O)Cc1csc(NC(=O)CCCCCN2C(=O)c3ccccc3C2=O)n1 |  | 14.1 µM (active)
7 | Nc1ncnc(N(c2ccccc2)C2CCCCC2)c1[N+](=O)[O-] | 19.7% (inactive) | 
8 | Cc1cnc(CNc2ncnc3ccc(-c4cccc(C#N)c4)cc23)cn1 | -4.92% (inactive) | 
9 | CC(=O)Nc1nnc(S(N)(=O)=O)s1 | 2.74% [at 25.6 µM] (inactive) | 
10 | COc1ccc(C2=NOC(C(=O)NCCN3CCOCC3)C2)cc1 (stereo not drawn) | 2.38% (inactive) | 
11 | CC(C)(C)c1ccc(C2CC2C(=O)N/N=C\c2cc3ccccc3nc2Cl)cc1 (stereo not drawn) | 14.5% (inactive) | 
12 | O=c1c(-c2cccc(Cl)c2)nc2cncnc2n1C1CC1 | -3.44% (inactive) | 
13 | COc1ccc(C(=O)Nn2cnc3ccccc3c2=O)c(OC)c1 | -18.9% (inactive) | 
14 | CCOc1c2ccc(C(=O)NC3CCCc4ccccc43)cc2nn1C (stereo not drawn) |  | 7.94 µM (active)
15 | O=C(COc1ccccc1-c1ccccc1)N/N=C/c1cccc2ccccc12 | -20.7% (inactive) | 
16 | COCCNC(=O)CSc1ncnc2sccc12 | 13.7% (inactive) | 
17 | COC(=O)Cc1c(C)nc2nc(NCc3ccccc3OC)[nH]n2c1=O | -2.97% (inactive) | 
18 | c1cncc(CNc2ncncc2-c2cccnc2)c1 | -11.4% (inactive) | 
19 | COC(=O)[C@H]1C[C@@H]1[C@H](NC(=O)c1ccccc1)c1ccccc1 | 4.63% (inactive) | 
20 | Cc1cccc(C)c1NC(=O)C(NC=O)c1ccccc1Cl (stereo not drawn) | -25.5% (inactive) | 
21 | Nc1ccc(-c2nc3c(Cl)c(N)ccc3[nH]2)cc1 | -29.2% (inactive) | 
22 | CCc1cc2c(=O)c(-c3nc4ccccc4n3C)c(C)oc2c(CN(CC)CC)c1O | -3.61% (inactive) | 
23 | Fc1ccc([C@H]2CCNC[C@H]2COc2ccc3c(c2)OCO3)cc1 | -7.19% (inactive) | 
24 | N=c1sc2ccccc2n1CCS (tested in a mixture with another compound) |  | 0.316 µM (active)
25 | O=c1c(-c2cc(F)cc(F)c2)nc2cnc(N3CCNCC3)nc2n1Cc1cccs1 | -1.74% (inactive) | 
26 | CCNC(=O)COC(=O)c1cc(-c2ccc(OC)cc2)nc2ccccc12 | -27.2% (inactive) | 
27 | CC1CCCC(n2c(=S)[nH]c3ccccc3c2=O)C1C (stereo not drawn) | -26.2% (inactive) | 
28 | CO[C@H]1COC(=O)[C@H]2CCCN2C(=O)[C@@H](C)COC(=O)C/C=C\[C@@H]1C | 19.9% [at 11.4 µM] (inactive) | 
